Test results published in PubChem BioAssay AID1461 (National Center for Advancing Translational Sciences (NCATS), 2008).
Among all 220,000 compounds or so, about 2,300 (1%) were called active. Roughly 6% stayed inconclusive and do not appear here. Calls come from the whole dose curve; as a rule, active = well fitted inhibition curve with a large enough effect; inconclusive = small, poorly fitted or top-dose-only effect, or effect the other way; inactive = no such curve, though single readings can be large or run the other way. The full list was thinned out, with actives kept by preference.

These molecules were tested against Neuropeptide S receptor (Homo sapiens) (UniProt Q6W5P4) (assay: qHTS Assay for Antagonists of the Neuropeptide S Receptor: cAMP Signal Transduction). Settings: CHO-NPSR cells, cAMP TR-FRET, antagonist mode; series mostly up to 38.3 µM.
% is set by controls: 0 for no effect and ±100 for the full control effect; potency is the fitted concentration of half-maximal effect.
Note: nearly all actives have a fitted effect of over 50% in size.

Chain of Neuropeptide S receptor (Homo sapiens) (Q6W5P4 whole entry, looked up): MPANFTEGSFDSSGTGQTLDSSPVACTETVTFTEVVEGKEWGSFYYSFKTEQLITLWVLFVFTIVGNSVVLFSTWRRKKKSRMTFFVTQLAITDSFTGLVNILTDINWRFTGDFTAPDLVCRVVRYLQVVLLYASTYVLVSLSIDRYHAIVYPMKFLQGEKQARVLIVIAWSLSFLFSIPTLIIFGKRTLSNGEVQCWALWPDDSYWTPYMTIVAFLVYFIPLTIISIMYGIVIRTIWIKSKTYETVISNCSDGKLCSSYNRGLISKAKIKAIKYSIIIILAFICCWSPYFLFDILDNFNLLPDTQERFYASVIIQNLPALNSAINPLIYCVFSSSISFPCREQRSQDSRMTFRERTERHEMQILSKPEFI

Potency, active:
Cc1csc(Nc2ccc(Cl)cc2)[n+]1-c1ccc(Cl)cc1 10 µM
CCCc1nc2c(C)cc(-c3nc4ccccc4n3C)cc2n1Cc1ccc(-c2ccccc2C(=O)O)cc1 1.26 µM
O=C(/C(=C/c1cccc(Cl)c1)c1nc2ccccc2[nH]1)c1ccccc1 10 µM
Cc1[nH]nc(-c2ccc(OCc3cnn(-c4ccccc4)c3)cc2O)c1Oc1ccc(Cl)cc1 10 µM
CCOC(=O)c1cc2c(=O)n3ccccc3nc2n(CC(C)C)c1=NC(=O)c1c(-c2c(F)cccc2Cl)noc1C 3.98 µM
Cc1cc(C)c(C2C3=C(Nc4c2c(C)nn4-c2ccccn2)c2ccccc2C3=O)c(C)c1 (stereo not given) 10 µM
Cc1cc(C)c2c3c(sc2n1)C(c1ccccc1)C(C#N)=C(N)O3 (stereo not given) 10 µM
CC(C)Cn1c(CN(Cc2ccccc2)Cc2ccccc2)nc2c1c(=O)n(C)c(=O)n2C 12.6 µM
Cc1ccccc1Nc1scc(-c2ccc(Br)cc2)[n+]1-c1ccccc1C 10 µM
Cc1cc(N2C(=O)C(=O)/C(=C(/O)c3ccc(Cl)cc3)C2c2cccc(Br)c2)no1 (stereo not given) 12.6 µM
CC(C)Cn1c(N)c(C(=O)NCc2cccs2)c2nc3ccccc3nc21 12.6 µM
COc1ccc(NC(=O)/C(Cl)=C(/Cl)S(=O)Cc2ccc(C)cc2)cn1 (stereo not given) 1 µM

Potency, inactive:
C/C=C(\C)C(=O)N1CC2(CC(c3cccc(NC(=O)CCCCC)c3)=NO2)C[C@@H]1C(N)=O (stereo not given in full)
COc1ccc(C(=O)C2CCCN(Cc3ccc4nonc4c3)C2)c(C)c1 (stereo not given)
COc1ccc(NC(=S)Nc2ccccc2Cl)cn1
COc1ccc(CCNC(=O)C(Sc2ccccn2)c2ccccc2)cc1OC (stereo not given)
O=C(Nc1nnc(COc2ccccc2)s1)Nc1ccccc1F
CC(=O)Nc1nc2ccccc2n1Cc1ccc(C)cc1
CCC(C)N1C(=S)SC(C)(C)C1N(O)C(=O)NC1CCCCC1 (stereo not given)
CC1=CC2=NC(=O)/C(=C/c3coc4ccccc4c3=O)C(=N)N2O1
CCOc1ccc(-c2n[nH]c(C)c2-c2ccccn2)c(O)c1
COc1ccc(NC(=O)C2=NNC(=O)CC2)cc1S(=O)(=O)N1CCCCC1
COc1ccc(C2/C=C\CN(S(=O)(=O)c3cccs3)CC(=O)N2Cc2ccc(F)cc2)cc1 (stereo not given)
COc1ccc(CN2C(=O)C(C)S/C2=N/N=C/c2ccco2)cc1 (stereo not given)
CC1(C)CCCC2=C1CC1C(=O)N(c3ccccc3)C(=O)C1C2 (stereo not given)
C/C(Cc1ccccc1)=N\NC(=O)CNC(=O)c1ccc2c(c1)OCCO2
CC[C@@H](C)[C@@H](C(=O)N1CCN(C(=O)OC(C)(C)C)CC1)n1cc(CCC(=O)O)nn1
Cc1ccc(C)c2[nH]c(=O)c(CN(Cc3cccnc3)C(=S)NCc3ccco3)cc12
COc1ccc(C(=O)Cc2cnn(-c3ccccc3)c2)c(O)c1
Cc1nc(=O)c(-c2ccccc2)c(C)n1-c1ccc(Br)cc1
Cc1noc(C)c1S(=O)(=O)Nc1cc(C(F)(F)F)ccc1N1CCOCC1
CCOc1ccc(/C(O)=C2\C(=O)C(=O)N(c3ccc(OC)cc3)C2c2ccccc2[N+](=O)[O-])cc1 (stereo not given)
Cn1c(CO)cnc1SCc1ccccc1
Nc1scc[n+]1Cc1cccc2cccnc12
CC(C)n1c(CN2CCN(Cc3ccccc3)CC2)nc2ccccc21
CN(c1ccccn1)c1ncnc2[nH]ncc12
Cc1cc(C)c2[nH]c(=O)c(C(c3nnnn3Cc3ccc4c(c3)OCO4)N3CCCC3)cc2c1 (stereo not given)
COc1ccc(CN2CCOC2=O)cc1OC
O=C(O)c1cccnc1Sc1ncnc2sc3c(c12)CCC3
COC(C[C@H](O)CC(=O)COCc1ccccc1)OC
CCN1CCN(c2ccc([N+](=O)[O-])cc2C(=O)c2ccc(Cl)cc2)CC1
COc1ccc(S(=O)(=O)Nc2ccc(O)c(Sc3nc4ccccc4s3)c2)cc1
Cc1cc(C)c(C)c(S(=O)(=O)N[C@@H](C)C(=O)OC(C)C(=O)NC(N)=O)c1C (stereo not given in full)
Cc1ccc(-c2csc(NC(=O)c3cccs3)n2)cc1
Cc1ccccc1NC(=O)c1ccccc1
COc1ccc(CCNC(=O)C(=O)NCC2CCNCC2)cc1OC
NC(=O)NC(=O)CSc1nc2cc([N+](=O)[O-])ccc2n1-c1cccc(C(F)(F)F)c1
COc1ccc2cc1Oc1ccc(cc1)C[C@H]1c3cc(c(OC)cc3CCN1C)Oc1c(O)c(OC)cc3c1[C@H](C2)N(C)CC3
O=C(Nc1ccccc1)O/N=C1/CCCc2occc21
CCC(=O)c1ccc(OCC(=O)Nc2ccc3nc(C)sc3c2)cc1
Cc1cccc2c1-c1sc(C(=O)NCCCN3CCc4ccccc4C3)cc1CO2
CCOC(=O)CC1C(=O)NCCN1C(=O)COc1ccc(Br)cc1C (stereo not given)
O=C(O)C1CCN(c2ccc([N+](=O)[O-])cc2[N+](=O)[O-])CC1
O=C(C[n+]1ccc2c(c1)nnn2-c1ccccc1)c1ccc(Cl)cc1
CSCC[C@H](NC(=O)CCCn1nnc2ccccc2c1=O)C(=O)O
Cc1ccccc1CSc1nnc(CCCCCNC(=O)OC(C)(C)C)o1
O=C(Nc1ccccc1)/C(=C/c1ccc([N+](=O)[O-])cc1)NC(=O)c1ccccc1
CCCN(CCC)S(=O)(=O)c1ccc(C(=O)N2CC3CCC(CC3)C2)cc1
O=C(Nc1cccnc1Oc1ncnc2cc(Cl)ccc12)c1ccc(F)cc1
Cc1cc(C)c(C#N)c(SCc2[nH]nc3c2C(c2ccccc2)C(C#N)=C(N)O3)n1 (stereo not given)
NC(=O)N/N=C\c1cccs1
COc1cc(/C=N/O)ccc1OCc1ccc([N+](=O)[O-])cc1
Cn1c(SCC(=O)N2CCOCC2)nnc1-c1ccc2ncccc2c1
COc1ccc(/C(O)=C2\C(=O)C(=O)N(Cc3ccco3)C2c2ccc(OC)cc2OC)cc1 (stereo not given)
COc1ccccc1N(C)S(=O)(=O)c1ccc(C(=O)NC2CCCCCC2)cc1
CC(C)(C)c1ccc(CCC2OCC(CN3CCOCC3)O2)cc1 (stereo not given)
CCC(=O)/C(=C(/O)c1ccccc1)c1nc2ccccc2[nH]1

Activity change, negative = inhibition, inactive:
CC(C)CCn1c(CN(C)Cc2ccccc2)nc2c1c(=O)n(C)c(=O)n2C -20.1% [at 46.1 µM]
CC(C)S(=O)(=O)c1csc(NC(=O)Nc2ccc(Cl)cc2)c1Cl 14.8% [at 7.67 µM]
N#CC1=C(SCc2ccccc2)NC(=O)C(C#N)C12CCCC2 (stereo not given) 3.01% [at 46.1 µM]
